{"source": "PubChem BioAssay AID463173", "about": "(ICCB-Longwood Screening Facility, Harvard Medical School, 2010)", "note": "The whole screen tested about 52,000 compounds, of which about 4,300 (8.3%) were called active. The list comes from a sample in which actives are over-represented; it also holds similar structures and randomly drawn compounds. A number with no mark means an inactive call. No stated cut-off is given here; in the data, active means survival mostly below about 52% (no sharp cut-off); inactive means mostly above about 56%."}
{"tested_on": "DeltatarO mutant", "assay": "growth inhibition of S. aureus wild type versus tarO mutant, primary screen, teichoic acid synthesis inhibitors, RN4220, OD600 (AID 463173)", "conditions": "OD600, 18 h, hits give low values, screened at 18.75 µg/mL (by protocol)"}
{"smiles": "COc1ccc(CNC(=O)CN2CCSc3ccccc32)c(OC)c1", "survival": "120%"}
{"smiles": "Cc1ccc(Nc2c(-c3ccc(N(C)C)cc3)nc3ccccn23)cc1", "survival": "131%"}
{"smiles": "COc1cccc2cc(-c3nc(-c4cccs4)no3)c(=O)oc12", "survival": "67%"}
{"smiles": "COc1cc(C(=O)n2nc(C)c(Sc3ccc(Cl)cc3)c2C)cc(OC)c1OC", "survival": "57%"}
{"smiles": "COc1ccc(-c2nc(S(=O)(=O)c3ccccc3)c(N3CCC(C)CC3)o2)cc1", "survival": "74%"}
{"smiles": "C=C(C)CSc1nc(-c2ccccc2)cc(-c2ccc(OC)cc2)c1C#N", "survival": "57%"}
{"smiles": "CCc1cccc(NC(=O)CSc2ncc3c(n2)-c2ccccc2N(Cc2ccccc2C)S3(=O)=O)c1", "survival": "8% (active)"}
{"smiles": "O=C(O)CN1CCCCC1", "survival": "89%"}
{"smiles": "COc1ccc(C2(NC(=O)c3ccc(Cn4cc(Cl)cn4)o3)CCCCC2)cc1", "survival": "102%"}
{"smiles": "Cc1cccc(CC2C(=O)Nc3ccccc32)c1", "note": "(stereo unspecified)", "survival": "87%"}
{"smiles": "Cc1cc(-c2ccc(S(=O)(=O)NCc3ccccc3Cl)s2)on1", "survival": "128%"}
{"smiles": "CC(C)(C)OC(=O)N1CCC(c2c(C(=O)N3CCN(c4ncccn4)CC3)cnn2-c2ccc(F)cc2F)CC1", "survival": "6% (active)"}
{"smiles": "COc1ccc(-c2cc(C(F)(F)F)nc(SCC(=O)NCCc3ccccc3)n2)cc1", "survival": "121%"}
{"smiles": "Cc1cc(C)c2nc(N(Cc3cccnc3)C(=O)CCOc3ccccc3)sc2c1", "survival": "84%"}
{"smiles": "CCc1ccc2[nH]c(=O)c(CN(CCCN3CCOCC3)C(=S)NC)cc2c1", "survival": "88%"}
{"smiles": "COC(=O)c1ccc(Cl)cc1NC(=O)N1CC2CCCN2c2ccccc21", "note": "(stereo unspecified)", "survival": "71%"}
{"smiles": "N#CC1=C(N)SC(N)=C(C#N)C1c1ccc(O)cc1", "survival": "82%"}
{"smiles": "Cc1ccc(Cl)cc1N1CCN(C(=O)Cn2cnc3sc(C)c(S(=O)(=O)N4CCC(C)CC4)c3c2=O)CC1", "survival": "47% (active)"}
{"smiles": "CCOC(=O)c1c(C)oc2nc(C)nc(Nc3cccc(OC)c3)c12", "survival": "78%"}
{"smiles": "O=C(CCn1c(=O)c2cccn2c2cccnc21)Nc1ccccc1Br", "survival": "74%"}
{"smiles": "O=C(CSc1nc(-c2cccc(F)c2)[nH]c1-c1ccccc1)Nc1ccc2c(c1)OCCO2", "survival": "94%"}
{"smiles": "Cc1nc2cc3ccccc3cc2c(=O)[nH]1", "survival": "47% (active)"}
{"smiles": "CCOc1ccccc1N(C)C(=O)c1cc2c(s1)-c1ccccc1OC2", "survival": "-2% (active)"}
{"smiles": "O=C(Cn1c(SCc2ccccc2F)nc2ccncc21)Nc1ccccc1C(F)(F)F", "survival": "66%"}
{"smiles": "CC(C)C(=O)Nc1nnc(S(=O)(=O)N2CCc3ccccc32)s1", "survival": "78%"}
{"smiles": "COc1ccc2[nH]c(=O)c(CN(C3CCCC3)S(=O)(=O)c3cccc4nsnc34)cc2c1", "survival": "96%"}
{"smiles": "COc1ccc(CCNC(=O)CCCn2c(=O)c3ccccc3n(Cc3c(C)cc(C)cc3C)c2=O)cc1OC", "survival": "89%"}
{"smiles": "Cc1ccc(CN(Cc2cccn2-c2nnc(N3CCCC3=O)s2)C(=O)Nc2ccccc2Cl)cc1", "survival": "104%"}
{"smiles": "COc1ccc(-n2nc(C(=O)Nc3ccc(Br)cc3C)c3c4ccccc4n(C)c3c2=O)cc1", "survival": "97%"}
{"smiles": "Cc1nc2c(C(=O)NCc3ccccc3)cnn2c(C)c1Cc1ccc(F)cc1", "survival": "83%"}
{"smiles": "CC(C)c1ncc(C(O)c2cccc3ccccc23)n1C", "note": "(stereo unspecified)", "survival": "56% (active)"}
{"smiles": "CCOc1cccc(NC(=O)C2CC(=O)N(C)C(=Nc3cccc(OC)c3)S2)c1", "note": "(stereo unspecified)", "survival": "82%"}
{"smiles": "O=C(c1ccccc1Cl)N1CCN(CCc2ccccn2)CC1", "survival": "52%"}
{"smiles": "O=S(=O)(NCCS(=O)(=O)N1CCN(c2ccccc2)CC1)c1ccccc1", "survival": "81%"}
{"smiles": "CCN(Cc1ccc(OC)cc1)c1ccc(-c2nc(-c3ccncc3)no2)cc1[N+](=O)[O-]", "survival": "41% (active)"}
{"smiles": "Cc1ccc(NC(=O)C2CC=CCC2C(=O)N2CCCCC2)cc1", "note": "(stereo unspecified)", "survival": "69%"}
{"smiles": "CCN(CC)C(=O)Cn1cc(C(=O)C(C)C)c2ccccc21", "survival": "87%"}
{"smiles": "COc1ccc(Cn2c(=O)c3oc4ccccc4c3n(Cc3cccc(C(F)(F)F)c3)c2=O)cc1", "survival": "73%"}
{"smiles": "Cc1cc(C(C)(C)C)oc1C(=O)N(CC(=O)NC1CCCC1)c1ccc(F)cc1", "survival": "77%"}
{"smiles": "Cc1ccccc1OCCSc1nc2ccc(NC(=O)c3cccc(F)c3)cc2s1", "survival": "100%"}
{"smiles": "Cc1cc2nc(-c3ccc(OCc4ccccc4)cc3)cc(C(F)(F)F)n2n1", "survival": "79%"}
{"smiles": "CCc1ccc(NCc2cccn2-c2nnc(N3CCCCCC3)s2)cc1", "survival": "-6% (active)"}
{"smiles": "Cc1cccc(C(=O)N2CCc3cc(CNC(=O)CCc4ccccc4)ccc32)c1", "survival": "60%"}
{"smiles": "CCOC(=O)c1sc2ccccc2c1S(=O)(=O)Nc1c(C)cccc1C", "survival": "70%"}
{"smiles": "Cc1nc2ccccn2c(=O)c1NC(=O)c1ccccc1Cl", "survival": "131%"}
{"smiles": "Cc1csc2nc(COC(=O)c3cccc(NC(=O)COc4ccccc4Cl)c3)cc(=O)n12", "survival": "88%"}
{"smiles": "Cc1cc(C)cc(NC(=O)C(=O)NCC(c2cccnc2)N2CCN(c3ccccc3)CC2)c1", "note": "(stereo unspecified)", "survival": "56%"}
{"smiles": "Oc1c(C(c2ccccc2Cl)N2CCOCC2)sc2nc(-c3ccco3)nn12", "note": "(stereo unspecified)", "survival": "0% (active)"}
{"smiles": "COc1ccc(CCn2c3c(c(=O)[nH]c2=O)C(NC(=O)c2ccccc2)(C(F)(F)F)C(=O)N3)cc1OC", "note": "(stereo unspecified)", "survival": "58%"}
{"smiles": "O=C(NCc1ccccc1)C(=O)NCC(c1cccnc1)N1CCN(c2ccccc2)CC1", "note": "(stereo unspecified)", "survival": "45% (active)"}
{"smiles": "COc1ccc(-c2nc3sc(CCNS(=O)(=O)c4c(C)cc(C)cc4C)c(C)n3n2)cc1", "survival": "-1% (active)"}
{"smiles": "Cc1ccc(NC(=O)CSc2nc(C)cc(C)c2C(=O)Nc2cccc(C)c2)cc1", "survival": "49%"}
{"smiles": "COCCn1c(=NC(=O)c2ccc3c(c2)OCCO3)sc2cc(C(=O)OC)ccc21", "survival": "86%"}
{"smiles": "COc1cc(C(=O)N(Cc2cccnc2)c2nc3cc(C)c(C)cc3s2)cc(OC)c1OC", "survival": "49%"}
{"smiles": "COc1ccc(CC(=O)Nc2sc3c(c2C(=O)Nc2ccccc2)CCCCC3)cc1", "survival": "68%"}
{"smiles": "COc1ccc(CCNC(=O)CCc2c(C)nc3cc(-c4ccc(Cl)cc4)nn3c2C)c(OC)c1", "survival": "108%"}
{"smiles": "Cc1ccc(C)c(NC(=O)CCn2nc(C)c3c(C)n(-c4ccccc4)nc3c2=O)c1", "survival": "37% (active)"}
{"smiles": "CC1=C(C(=O)NCc2cccc(F)c2)C2(CCCCCC2)OC1=O", "survival": "55%"}
{"smiles": "Cc1ccsc1CN(Cc1ccco1)C(=O)c1ccc(Cl)cc1", "survival": "34% (active)"}
{"smiles": "Cc1ccc(NC(=O)CSc2ncc(-c3ccccc3)[nH]2)cc1", "survival": "51%"}
{"smiles": "CC(C)OC(=O)c1ccc(Cn2nnc3sc4c(c3c2=O)CCCC4)cc1", "survival": "20% (active)"}
{"smiles": "O=C(COc1ccc(Cl)cc1)Nc1ccc(O)c(-c2nc3ccccc3s2)c1", "survival": "94%"}
{"smiles": "CCOC(=O)c1cc(NC(=O)c2ccc(OC)cc2)c(=O)n2c1oc1ccc(Cl)cc12", "survival": "46% (active)"}
{"smiles": "O=C(Nc1ccc2nc(SCCOc3ccccc3Cl)sc2c1)c1ccco1", "survival": "14% (active)"}
{"smiles": "CCOc1cc(-c2nnc(SCC(=O)NCCCOC)nc2-c2ccc(OC)c(OCC)c2)ccc1OC", "survival": "73%"}
{"smiles": "COc1ccc(C(=O)NCCc2sc(-c3ccc(Cl)cc3)nc2C)c(OC)c1", "survival": "123%"}
{"smiles": "Cc1[nH]c2ccccc2c1C1(O)C(=O)N(Cc2ccc(Cl)cc2)c2ccccc21", "note": "(stereo unspecified)", "survival": "29% (active)"}
{"smiles": "O=C1C(c2ccc(C(F)(F)F)cc2)=C(Nc2ccc(Cl)cc2)c2ccccc21", "survival": "63%"}
{"smiles": "COc1cccc(Nc2nc3cc(Cl)c(Cl)cc3nc2-n2nc(C)cc2C)c1", "survival": "98%"}
{"smiles": "Cc1cc(C)cc(NC(=O)C(=O)NCCc2sc(-c3cccc(F)c3)nc2C)c1", "survival": "80%"}
{"smiles": "Cc1ccc2cc(CN(Cc3ccccc3)C(=O)C3CC3)c3nnnn3c2c1", "survival": "100%"}
{"smiles": "Oc1c(C(c2ccccc2F)N2CCC3(CC2)OCCO3)sc2nc(-c3ccco3)nn12", "note": "(stereo unspecified)", "survival": "102%"}
{"smiles": "CCCCN(C)C(=O)CSc1nc2ccccc2nc1Cc1ccc(C)cc1", "survival": "32% (active)"}
{"smiles": "COc1ccc(CNC(=O)Nc2ccc3c(c2)N(C)C(=O)c2ccccc2S3)cc1OC", "survival": "61%"}
{"smiles": "C=C(C)Cn1c(SCC(=O)Nc2ccccc2C)nc2sc3c(c2c1=O)CCCC3", "survival": "126%"}
{"smiles": "CC(C)CCN1C(=O)c2ccccc2CC1(C)C(=O)NC1CCC(C)CC1", "note": "(stereo unspecified)", "survival": "100%"}
{"smiles": "Cc1ccc(Cl)cc1NS(=O)(=O)c1ccc2oc(=O)c3ncn(C)c3c2c1", "survival": "124%"}
{"smiles": "CC(=O)c1ccc(NC(=O)CCc2c(C)nc3cc(-c4ccc(Cl)cc4)nn3c2C)cc1", "survival": "47%"}
{"smiles": "COc1ccccc1/C=C/c1nc(C#N)c(NCCc2ccccc2)o1", "survival": "71%"}
{"smiles": "COc1ccc(S(=O)(=O)N2CCN(C(=O)c3cc(-c4ccc(Br)cc4)n[nH]3)CC2)cc1OC", "survival": "73%"}
{"smiles": "CCn1c(C(=O)NCc2ccc(OC)cc2)cc2sc(Cl)cc21", "survival": "41% (active)"}
{"smiles": "COc1cc(C(CC(=O)Nc2ccc(C)c(F)c2)N2Cc3ccccc3C2=O)cc(OC)c1OC", "note": "(stereo unspecified)", "survival": "93%"}
{"smiles": "O=C1C(c2ccc(F)cc2)N(Cc2ccccc2Cl)C(=O)CN1C1CCCCC1", "note": "(stereo unspecified)", "survival": "81%"}
{"smiles": "COc1ccc(-c2nn(C)c3sc(C(=O)N4CCN(c5cc(Cl)ccc5C)CC4)cc23)cc1OC", "survival": "103%"}
{"smiles": "CCc1cccc(NC(=O)Cn2c(=O)n(CCCCCC(=O)NCc3ccc(F)cc3)c(=O)c3sccc32)c1", "survival": "63%"}
{"smiles": "O=c1c2cccnc2n(Cc2ccccc2F)c(=O)n1Cc1ccccc1Cl", "survival": "62%"}
{"smiles": "Cc1cc(NC(=O)CCCn2c(C)c3cnn(-c4ccccc4)c(=O)c3c2C)ccc1Br", "survival": "71%"}
{"smiles": "COc1ccc(Cn2c(C(=O)O)c(CNCc3cccs3)c3ccc(C)cc32)cc1", "survival": "89%"}
{"smiles": "Cc1oc(C(C)(C)C)cc1C(=O)NCCO", "survival": "77%"}
{"smiles": "Ic1ccc(Nc2nc3nonc3nc2N/N=C\\c2ccco2)cc1", "survival": "53%"}
{"smiles": "COc1cc(NC(=O)Nc2nnc(N3CCCCC3)s2)cc(OC)c1", "survival": "68%"}
